Reference: PubChem BioAssay AID1159580 (chemical genetic matrix, 2015)
The campaign covered roughly 5,500 compounds. About 2,000 (36%) were called active. Roughly 18% stayed inconclusive and do not appear here. No stated cut-off is given here; in the data, active means normalized growth mostly below about 0.91 (no sharp cut-off); inconclusive means no clear call, values can overlap the other calls; inactive means mostly above about 0.92. The list shows a part of the results.

Assay: chemical genetic growth profiling, strain panel (AID 1159580);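 further: tested at 20 µM; growth read once vehicle control cultures reached saturation at 30 °C; 1 = growth at the plate median or of vehicle wells; lower values mean less growth of the strain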
Conditions: growth OD
[1] = S. cerevisiae deletion strains, locus YAL013W, strain DEP1, hits give low values
[2] = S. cerevisiae deletion strains, locus YBR229C, strain ROT2, hits give low values
[3] = S. cerevisiae deletion strains, locus YDL101C, strain DUN1, hits give low values
[4] = S. cerevisiae deletion strains, locus YDR150W, strain NUM1, hits give low values
[5] = S. cerevisiae deletion strains, locus YEL061C, strain CIN8, hits give low values
[6] = S. cerevisiae deletion strains, locus YGR078C, strain PAC10, hits give low values
[7] = S. cerevisiae deletion strains, locus YHR030C, strain SLT2, hits give low values
[8] = S. cerevisiae deletion strains, locus YHR087W, strain rtc3, hits give low values
[9] = S. cerevisiae deletion strains, locus YJL187C, strain SWE1, hits give low values
[10] = S. cerevisiae deletion strains, locus YJR043C, strain POL32, hits give low values
[11] = S. cerevisiae deletion strains, locus YJR075W, strain HOC1, hits give low values
[12] = S. cerevisiae deletion strains, locus YLR039C, strain RIC1, hits give low values
[13] = S. cerevisiae deletion strains, locus YLR058C, strain SHM2 (second series), hits give low values
[14] = S. cerevisiae deletion strains, locus YLR085C, strain ARP6, hits give low values
[15] = S. cerevisiae deletion strains, locus YLR262C, strain YPT6, hits give low values
[16] = S. cerevisiae deletion strains, locus YML094W, strain GIM5, hits give low values
[17] = S. cerevisiae deletion strains, locus YMR219W, strain ESC1, hits give low values
[18] = S. cerevisiae deletion strains, locus YMR263W, strain SAP30, hits give low values
[19] = S. cerevisiae deletion strains, locus YNL128W, strain TEP1, hits give low values
[20] = S. cerevisiae deletion strains, locus YNL153C, strain GIM3, hits give low values
[21] = S. cerevisiae deletion strains, locus YNL298W, strain CLA4 (second series), hits give low values
[22] = S. cerevisiae deletion strains, locus YNL322C, strain KRE1, hits give low values
[23] = S. cerevisiae deletion strains, locus YNR030W, strain Alg12, hits give low values
[24] = S. cerevisiae deletion strains, locus YPL055C, strain LGE1, hits give low values
[25] = S. cerevisiae deletion strains, locus YPL241C, strain CIN2, hits give low values
[26] = S. cerevisiae deletion strains, locus YPR135W, strain CTF4, hits give low values

Measured: normalized growth

O=C1c2ccccc2C(=O)N1CNc1cccc(Cl)c1
inactive: [1] 0.983 | [2] 1 | [3] 0.972 | [4] 0.931 | [5] 0.986 | [6] 0.963 | [7] 0.959 | [8] 1 | [9] 1.01 | [10] 0.943 | [11] 0.951 | S. cerevisiae deletion strains, locus YKL190W, strain CNB1, hits give low values 1.02 | [12] 1.01 | [13] 1 | [14] 0.96 | [15] 0.98 | [16] 0.96 | [17] 1 | [18] 0.984 | [19] 1 | [20] 0.94 | [21] 0.943 | [22] 1.01 | [23] 0.95 | S. cerevisiae deletion strains, locus YOL006C, strain TOP1, hits give low values 0.993 | [24] 0.978 | [25] 0.971 | [26] 0.894 | S. cerevisiae strains, strain wild type, hits give low values 1.01

O=C(CNc1cccc(Cl)c1)c1ccc(Cl)cc1
inactive: [1] 0.971 | [2] 0.933 | S. cerevisiae deletion strains, locus YCL061C, strain MRC1, hits give low values 0.975 | [3] 0.952 | S. cerevisiae deletion strains, locus YDL134C, strain PPH21, hits give low values 0.948 | [4] 0.89 | [5] 0.954 | [6] 0.945 | [7] 0.766 | [8] 0.923 | [10] 0.98 | [11] 0.936 | [12] 0.954 | [13] 0.953 | [14] 0.801 | [15] 0.898 | [16] 0.938 | [17] 0.964 | [18] 0.908 | S. cerevisiae deletion strains, locus YMR307W, strain GAS1, hits give low values 0.862 | [19] 0.973 | [20] 0.97 | [21] 0.937 | [22] 0.951 | [23] 0.89 | [24] 0.832 | [25] 0.899 | [26] 0.824
active: S. cerevisiae deletion strains, locus YGR229C, strain SMI1, hits give low values 0.935 | [9] 0.933

Cc1cc(C)c2cc(C(=O)NCCNc3ccc(C(F)(F)F)cn3)[nH]c2c1
active: S. cerevisiae deletion strains, locus YDL214C, strain PRR2, hits give low values 0.468 | S. cerevisiae deletion strains, locus YDR477W, strain SNF1, hits give low values 0.457 | S. cerevisiae deletion strains, locus YER123W, strain YCK3, hits give low values 0.381 | S. cerevisiae deletion strains, locus YER133W, strain GLC7, hits give low values 0.487 | S. cerevisiae deletion strains, locus YFR019W, strain FAB1, hits give low values 0.322 | S. cerevisiae deletion strains, locus YGR040W, strain KSS1, hits give low values 0.501 | S. cerevisiae deletion strains, locus YGR052W, strain FMP48, hits give low values 0.249 | S. cerevisiae deletion strains, locus YGR092W, strain DBF2, hits give low values 0.225 | [7] 0.0941 | S. cerevisiae deletion strains, locus YHR079C, strain IRE1, hits give low values 0.11 | S. cerevisiae deletion strains, locus YHR082C, strain KSP1, hits give low values 0.125 | S. cerevisiae deletion strains, locus YHR205W, strain SCH9, hits give low values 0.457 | S. cerevisiae deletion strains, locus YJL095W, strain BCK1, hits give low values 0.102 | S. cerevisiae deletion strains, locus YJL157C, strain FAR1, hits give low values 0.501 | S. cerevisiae deletion strains, locus YJR066W, strain TOR1 (second series), hits give low values 0.212 | S. cerevisiae deletion strains, locus YJR066W, strain TOR1, hits give low values 0.121 | S. cerevisiae deletion strains, locus YKL048C, strain ELM1, hits give low values 0.511 | S. cerevisiae deletion strains, locus YKL067W, strain YNK1, hits give low values 0.567 | S. cerevisiae deletion strains, locus YKL203C, strain TOR2, hits give low values 0.233 | S. cerevisiae deletion strains, locus YLR113W, strain HOG1, hits give low values 0.137 | S. cerevisiae deletion strains, locus YLR133W, strain CKI1, hits give low values 0.446 | S. cerevisiae deletion strains, locus YLR403W, strain SFP1, hits give low values 0.557 | S. cerevisiae deletion strains, locus YML070W, strain DAK1, hits give low values 0.365 | S. cerevisiae deletion strains, locus YMR205C, strain PFK2 (second series), hits give low values 0.551 | S. cerevisiae deletion strains, locus YNL020C, strain ARK1, hits give low values 0.415 | S. cerevisiae deletion strains, locus YNL183C, strain NPR1, hits give low values 0.169 | S. cerevisiae deletion strains, locus YOL136C, strain PFK27, hits give low values 0.398 | S. cerevisiae deletion strains, locus YOR061W, strain CKA2, hits give low values 0.59 | S. cerevisiae deletion strains, locus YOR119C, strain RIO1, hits give low values 0.341 | S. cerevisiae deletion strains, locus YOR231W, strain MKK1, hits give low values 0.129 | S. cerevisiae deletion strains, locus YPL031C, strain PHO85, hits give low values 0.276 | S. cerevisiae deletion strains, locus YPL153C, strain RAD53, hits give low values 0.184 | S. cerevisiae deletion strains, locus YPL204W, strain HRR25, hits give low values 0.268 | S. cerevisiae deletion strains, locus YPL256C, strain CLN2, hits give low values 0.137
inactive: S. cerevisiae deletion strains, locus YAR019C, strain CDC15, hits give low values 0.983 | S. cerevisiae deletion strains, locus YBL105C, strain PKC1, hits give low values 0.971 | S. cerevisiae deletion strains, locus YBR135W, strain CKS1, hits give low values 0.983 | S. cerevisiae deletion strains, locus YBR136W, strain MEC1, hits give low values 0.981 | S. cerevisiae deletion strains, locus YBR160W, strain CDC28, hits give low values 0.97 | S. cerevisiae deletion strains, locus YDL017W, strain CDC7, hits give low values 0.98 | S. cerevisiae deletion strains, locus YDL028C, strain MPS1, hits give low values 0.98 | [3] 0.936 | S. cerevisiae deletion strains, locus YDL108W, strain KIN28, hits give low values 0.972 | S. cerevisiae deletion strains, locus YDL132W, strain cdc53, hits give low values 0.992 | S. cerevisiae deletion strains, locus YDR052C, strain DBF4, hits give low values 0.983 | S. cerevisiae deletion strains, locus YDR054C, strain cdc34, hits give low values 0.968 | S. cerevisiae deletion strains, locus YDR226W, strain ADK1, hits give low values 0.983 | S. cerevisiae deletion strains, locus YFL009W, strain cdc4, hits give low values 0.991 | S. cerevisiae deletion strains, locus YFL029C, strain CAK1, hits give low values 0.985 | S. cerevisiae deletion strains, locus YFR003C, strain YPI1, hits give low values 0.976 | S. cerevisiae deletion strains, locus YFR028C, strain CDC14, hits give low values 0.976 | S. cerevisiae deletion strains, locus YIL147C, strain SLN1, hits give low values 0.984 | S. cerevisiae deletion strains, locus YJL128C, strain PBS2, hits give low values 0.961 | S. cerevisiae deletion strains, locus YJR016C, strain ILV3, hits give low values 0.985 | S. cerevisiae deletion strains, locus YKL193C, strain SDS22, hits give low values 0.989 | S. cerevisiae deletion strains, locus YMR001C, strain CDC5, hits give low values 0.986 | S. cerevisiae deletion strains, locus YMR277W, strain FCP1, hits give low values 0.992 | S. cerevisiae deletion strains, locus YNL006W, strain LST8, hits give low values 0.986 | S. cerevisiae deletion strains, locus YNL161W, strain CBK1, hits give low values 0.986 | S. cerevisiae deletion strains, locus YNL207W, strain RIO2, hits give low values 0.955 | S. cerevisiae deletion strains, locus YNL222W, strain SSU72, hits give low values 0.974 | S. cerevisiae deletion strains, locus YNL307C, strain MCK1 (second series), hits give low values 0.644 | S. cerevisiae deletion strains, locus YOL078W, strain AVO1, hits give low values 0.985 | S. cerevisiae deletion strains, locus YOR329C, strain SCD5, hits give low values 0.984 | S. cerevisiae deletion strains, locus YPL209C, strain IPL1, hits give low values 0.976 | S. cerevisiae deletion strains, locus YPR025C, strain CCL1, hits give low values 0.98 | S. cerevisiae deletion strains, locus YPR106W, strain ISR1, hits give low values 1 | S. cerevisiae deletion strains, locus YPR111W, strain DBF20, hits give low values 0.944 | S. cerevisiae deletion strains, strain NNK1, hits give low values 0.94 | S. cerevisiae deletion strains, strain TSCII, hits give low values 0.985
